Only some compounds are listed: those with a hit (about 0.51% of all), similar ones and a draw of the others.
FMDV Renilla: FMDV antiviral activity by Renilla signal. FMDV replicon cells, Renilla luciferase signal. Potency, µM (doses to about 57.5 µM), for inactives: at the highest dose activity change, negative = inhibition, actives largely listed as inhibitors. hit rate 0.32% among 120,000; note: nearly all actives have a fitted effect of over 55% in size
FMDV FLuc: antivirals against foot and mouth disease virus | FMDV antiviral cell assay, firefly luciferase signal | AID 1745856 | Potency, µM (highest dose often 57.5 µM), for the others: at the highest dose activity change, negative = inhibition, most hits filed as inhibitors | hit rate 0.23% among 120,000; note: nearly all actives have a fitted effect of over 60% in size
* marks the source's active call; other numbers are inactive results; ? = inconclusive; [ ] = another dose, or the depositor's remark. Calls come from the whole dose curve. % is set by controls: 0 for no effect and ±100 for the full control effect; potency is the fitted concentration of half-maximal effect.

SMILES	FMDV Renilla	FMDV FLuc
COC(=O)c1ccc(NC(=O)CN(C)S(=O)(=O)c2ccc3c(c2)CCCC(=O)N3)cc1	1%	-3%
Cc1cc2c(cc1C)N(Cc1ccc(Cl)cc1)C1=NCCCN12	?	20µM*
Cc1ccccc1C(=O)Nc1ccc2nc(SCC(=O)N(C)c3ccccc3)sc2c1	-1%	-21%
COc1ccc(N2CCN(S(=O)(=O)c3csc(C(N)=O)c3)CC2)cc1	-15%	-8%
O=C(Nc1ccc2oc(-c3ccc(F)cc3)nc2c1)c1ccccc1	7%	60%
Nc1nccnc1C(=O)NCc1ccc(CN2CCCCC2)cc1	0%	0%
N#CC(/C(=N/S(=O)(=O)c1ccccc1)c1ccccc1)c1nc2ccccc2s1 (stereo unspecified)	1%	28µM*
Cc1oc(-c2cccs2)nc1CC(=O)NCC1CCCO1 (stereo unspecified)	-10%	7%
CCc1nc2nc(C)c(Cc3ccc(Cl)cc3)c(=O)n2[nH]1	-5%	7%
COc1ccc(CNC(=O)Nc2ccc(F)cc2)cc1OC	15%	36%
COc1ccc(Cn2c(C(=O)O)c(CNCc3ccccc3F)c3ccc(OC)cc32)cc1	0%	35µM*
CCOc1ccc(-c2cc(C)n3nc(C(=O)Nc4cc(Cl)ccc4O)cc3n2)cc1	-5%	-1%
CCCn1c(CN(C)Cc2ccccc2)nc2c1c(=O)n(C)c(=O)n2C	?	35µM*
Cc1cccc(-n2ncc3c(NC4CCCC4)ncnc32)c1	-15%	144%
COc1ccc(NC(=O)c2c(NC(=O)CNCC(C)C)sc3c2CCC(C(C)(C)C)C3)cc1 (stereo unspecified)	-1%	7%
Clc1ccc(-c2csc3ncnc(Sc4nnc(C5CC5)o4)c23)cc1	20µM*	25µM*
Cc1cccc(-n2nnnc2S(C)(=O)=O)c1	?	28µM*
CCc1ccc(-c2nc3cc(NC(=O)c4ccc(C)c(C)c4)ccc3o2)cc1	2%	29%
Cc1ccc(C(CNC(=O)c2cc(=O)c3cc(Cl)c(C)cc3o2)N2CCCCC2)o1 (stereo unspecified)	-11%	-8%
CCCCN=C(N)N=C(N)N	-1%	-8%[11.5 µM]
COc1ccc(CCNc2ncnc3onc(C)c23)c(OC)c1	0.89µM*	?
C(=Nc1ccccc1)c1ccc(-c2cccs2)s1	8.9µM*	?
CCc1c(C)sc(NC(=O)C(C)(C)C)c1C#N	30%	9%
CC(C)c1ccc(C(=O)COC(=O)c2ccc(N3CCOCC3)nc2)cc1	20%	17%
Nc1nc(F)nc2c1ncn2[C@@H]1O[C@H](CO)[C@@H](O)[C@@H]1O	14µM*	?
SMILES	FMDV Renilla	FMDV FLuc
CCOC(=O)c1cccc(Nc2nc3ccccc3nc2NS(=O)(=O)c2ccccc2)c1	-2%	3%
COc1ccccc1NC(=O)CSc1ccc(-c2sc(C)nc2C)nn1	20%	5%
CC(=O)Nc1ccc(S(=O)(=O)N2CCCC(C(=O)Nc3cccc4ncccc34)C2)cc1 (stereo unspecified)	9%	9%
CCN1CCN(CCCNC(=O)CS(=O)(=O)Cc2nc(-c3ccccc3C)oc2C)CC1	-13%	-16%
O=C(CSc1nncn1-c1ccccc1)Nc1cccc(S(=O)(=O)N2CCCCC2)c1	18%	15%
CCN(Cc1ccc(OC)cc1)Cc1cc(=O)oc2ccc(C)cc12	6%	3%
CCOc1ccc(S(=O)(=O)NCc2ccco2)cc1	93%	3%
Cc1nc(/C=C/c2ccc(Cl)cc2)sc1C(=O)O	12%	0.89µM*
Cc1cccc(Cn2c(NCCO)nc3c2c(=O)n(C)c(=O)n3C)c1	11µM*	?
CCCCCOc1ccc(C(=O)O)cc1	12%	0%
O=C(C1CCN(S(=O)(=O)c2cccs2)CC1)N1CCN(c2cccc(Cl)c2)CC1	-1%	3%
O=c1oc2ccccc2c(NC2CCCC2)c1NS(=O)(=O)c1ccc(F)cc1F	-9%	-4%
CCOc1ccccc1Oc1ccc(CNC(=O)c2nccnc2N)cn1	14µM*	16µM*
COc1ccccc1OCC(=O)Nc1c(C(=O)c2ccc(C)cc2)oc2ccccc12	1%	-1%
CCCn1cc2c(C(F)(F)F)cc(=O)n(CCC(=O)O)c2n1	4%	20%
CN(C(=O)C1CCN(c2oc(-c3ccco3)nc2C#N)CC1)c1ccccc1	-19%	-12%

Compound activity: PubChem BioAssay, National Center for Advancing Translational Sciences (NCATS)
